# Only some compounds are listed: those with a hit (about 3.4% of all), similar ones and a draw of the others.
# esBAF inh – inhibitors of esBAF chromatin remodeling in mouse ES cells | hit rate 2% among 350,000 | reporter increase, % at 12.5 µM | Bmi1-luciferase knock-in reporter, 24 h; 100% = twice the neutral-well signal; in the data active = activation above about 40%; inconclusive = no clear call, values can overlap the other calls;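 note: 0% = median of the plate's neutral control wells and 100% = double that signal; a rise in the Bmi1 reporter signal indicates esBAF inhibition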
# MITF TRPM1 HTS – activators of MITF-driven TRPM1 promoter activity in SK-MEL-5 cells; activation, % at 12.5 µM; SK-MEL-5 TRPM1-promoter luciferase, 24 h; % of positive control, neutral wells = 0; AID 588334; hit rate 0.75% among 300,000;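 active = mean activation of at least 80% with every replicate also reaching 80%; inconclusive = mean reaches 80% but some replicate falls short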;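 note: 0% = neutral control wells and 100% = parthenolide positive control wells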
# Env fusion inh – inhibitors of HIV Env-mediated cell fusion; AID 651610; hit rate 1.1% among 360,000; HeLa-JRFL Env/CEM21 cell fusion, luciferase; inhibition, % at 12.3 µM;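 active = mean replicate inhibition score of at least 50 and every replicate individually at or above 50; inconclusive = only one of the two criteria met; inactive = mean below 50 and not all replicates reaching 50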;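 note: 0% = plate neutral controls and 100% = maraviroc near 300 nM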
# miR-122 sensor – miR-122 inhibition in Huh7 cells; Huh7 miR-122 Renilla luciferase sensor, 48 h; neutral wells = 0, positive control = 100; activation (reporter increase), % at 12.5 µM; hit rate 0.3% among 340,000;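 active = mean replicate activation score at least 90 and every replicate individually at or above 90; inconclusive = only one of the two criteria met; inactive = neither criterion met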;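 note: higher luciferase means less miR-122 activity so hits act as miR-122 inhibitors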
# Wnt act – activates Wnt/beta-catenin signaling in a reporter cell assay; activator, plate reader; activation, % at 9.35 µM; hit rate 1.2% among 300,000; in the data active = activation above about 30%, passing the limit was not always enough; inconclusive = no clear call, values can overlap the other calls;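 note: 0% = neutral control wells and 100% = positive control wells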
# * = called active by the depositor; ? = inconclusive; / = no result shown; [ ] = dose if it differs, or a comment.
SMILES,esBAF inh,MITF TRPM1 HTS,Env fusion inh,miR-122 sensor,Wnt act
CO[C@@H](C(=O)N(C)C[C@H]1OCc2ccccc2-c2c(n(C)c3ccccc23)C(=O)N([C@@H](C)CO)C[C@@H]1C)c1ccccc1,13,/,55*[16.7 µM],/,/
N/C(=N\OC(=O)COc1ccc(Cl)cc1Br)c1cccnc1,/,?,-26,/,12
C[C@@H]1CN([C@H](C)CO)S(=O)(=O)c2ccc(C#CC3CC3)cc2O[C@@H]1CN(C)C(=O)c1cnccn1,0,/,6[16.7 µM],-25[16.7 µM],/
CC(C)(C)[C@@H]1C=C(C(=O)Nc2ccccc2)O[C@H](OCc2ccc(CO)cc2)C1,9,25,97*,0,-3
O=C(NCC[C@@H]1CC[C@H](NC(=O)C2CCC2)[C@@H](CO)O1)c1cc(Cl)cc(Cl)c1,7,/,6[16.7 µM],/,/
C[C@@H]1CN([C@@H](C)CO)C(=O)c2cc(C3=CCCC3)cnc2O[C@H]1CN(C)S(C)(=O)=O,-2,/,-3[16.7 µM],/,/
COc1ccc(NS(=O)(=O)c2cc(-c3cnc(C4CC4)o3)ccc2C)cc1,-32,-3,31,293*,-3
CN(C)S(=O)(=O)Oc1cccc(C(=O)Nc2cccc(Cl)c2)c1,44*,/,7,1,31*
Oc1ccc(CN2CCN(Cc3ccccc3)CC2)c2cccnc12,6,/,-22,-16,6
CNC(=O)CCc1nc(-c2ccc(C(C)(C)C)cc2)no1,-37,12,/,4,/
Cc1ccc(NC(=O)c2snc3ccc(Cl)cc23)cc1C,/,45,-36,/,48*
O=S(=O)(c1ccccc1)N1C[C@H]2[C@@H](c3ccccc31)[C@H](CO)N2Cc1ccc2c(c1)OCO2,-2,/,/,10[16.7 µM],/
c1ccc(CSc2ccc(-c3ccc4c(c3)OCO4)nn2)cc1,/,90*,-111,-5,35*
COC(=O)C(C)N1C(=O)S/C(=C/c2cc(C)n(C(C)C)c2C)C1=O (configuration not stated),/,86*,-304,0,38*
O=C(Nc1ccc(Cl)cc1)c1ccc2ncsc2c1,65*,64,-38,-4,19
CC(=N)c1c(O)c2ccccc2oc1=O,/,16,-23,/,8
CN(C)C=NC(=O)c1cc(C(=O)c2ccc(C(C)(C)C)cc2)c[nH]1,/,86*,-97,/,15
O=C(N/N=C/c1cccc(O)c1)c1ccc(COc2ccc3c(c2)CCC3)o1,52*,26,/,4,/
C[C@@H](CO)NC(=O)c1ccc2c3n(nc2c1)-c1ccc(Cl)cc1CO3,81*,102*,-86,4,47*
CCc1ccc2c(c1)C(c1ccncc1)=NNC(c1ccccc1)=N2,48*,24,-8,-7,15
CCC(=O)Nc1sc2c(c1C(N)=O)CCN(Cc1ccccc1)C2,31,/,2,1,39*
COc1cccc(-c2cc(C(=O)Nc3ccccc3)c3ccccc3n2)c1,/,/,-3,11,4
NC(=O)c1ccccc1OCC(=O)Nc1ccc2c(c1)OCCO2,?,96*,-75,0,22
Cc1ccc(S(=O)(=O)N[C@H]2CC[C@H](CCNC(=O)C3CCC3)O[C@@H]2CO)cc1,-1,/,9[16.7 µM],/,/
CCCn1c(SCC(=O)Nc2ccc(NC(=O)CC)cc2)nc2c1c(=O)n(C)c(=O)n2C,-7,-11,-6,-8,-4
SMILES,esBAF inh,MITF TRPM1 HTS,Env fusion inh,miR-122 sensor,Wnt act
C[C@H](O)C#Cc1ccc2c(c1)O[C@H](CN(C)C(=O)C1CCCCC1)[C@H](C)CN([C@H](C)CO)S2(=O)=O,-11,/,-13[16.7 µM],20[16.7 µM],/
CS(=O)(=O)Nc1ccc(-c2cn3cccnc3n2)cc1,4,7,-2,2,0
O=C1/C(=C/c2ccc(O)c(O)c2)Oc2cc(O)ccc21,28,79,/,-3,6
COC(=O)c1ccc(CSc2nc(N)cc(N)n2)cc1,52*,32,-38,-1,/
O=C(Nc1ccccn1)c1cc2ccccc2o1,-67,-62,/,-1,/
Cc1cc(OCc2cc(C(=O)N(C)CC3CCOCC3)no2)cc(C)c1Cl,50*,47,-5,-8,-4
COc1ccc(CN2C(=O)C(C)N(C(=O)c3c(F)cccc3F)c3ccccc32)cc1 (configuration not stated),/,-8,25,/,-2
C[C@H]1CCCCO[C@@H](CN(C)Cc2ccccc2)[C@@H](C)CN([C@@H](C)CO)C(=O)c2cc(NC(=O)Nc3ccc4c(c3)OCO4)ccc2O1,0,/,57*[16.7 µM],-6[16.7 µM],/
FC(F)Sc1ccc(Nc2ncnc3nc[nH]c23)cc1,-3,95*,-41,2,/
COc1ccc(NC(=O)Nc2ccc3c(c2)C(=O)N([C@H](C)CO)C[C@H](C)[C@H](CN(C)Cc2ccc(Cl)c(Cl)c2)OCCCC[C@H](C)O3)cc1,3,/,91*[16.7 µM],-4[16.7 µM],/
Cc1cnc(NC(=O)CCNC(=O)c2ccccc2Cl)s1,10,1,5,45,46*
O=C(CCC1CCCCC1=O)c1ccccc1 (configuration not stated),17,32,-37,-1,/
O=C(Nc1nc2c(F)cc(F)cc2s1)c1ccco1,1,/,-129,/,46*
COc1cccc(NC(=O)CN(C)CC(=O)Nc2ccc3c(c2)OCO3)c1,5,-5,7,-5,-4
COCCCNC(=S)NNC(=O)c1ccc(C(C)(C)C)cc1,/,3,-7,/,1
COc1ccccc1OCC(=O)N/N=C1\CCc2ccccc21,46*,50,-96,19,/
O=C(COC(=O)c1c(Cl)cccc1Cl)NC1CCCCC1,/,5,-6,/,0
C[C@@H]1CCCCO[C@H](CN(C)C(=O)NC2CCCCC2)[C@H](C)CN([C@@H](C)CO)C(=O)c2cc(NC(=O)Nc3ccc4c(c3)OCO4)ccc2O1,16,/,0[16.7 µM],4[16.7 µM],/
c1ccc(-c2cnc(C3CCCCC3)o2)cc1,53*,48,-6,-5,0
CCN(Cc1cnn(C)c1)C(=O)c1cc(COc2ccc3c(c2)CCCC3)on1,46*,55,-9,/,12
CCOC(=O)C(=Cc1ccc(OCc2ccc([N+](=O)[O-])cc2)c(OC)c1)C(=O)OCC,/,-2,/,57,/
C[C@@H]1CN([C@@H](C)CO)C(=O)c2cc(C#Cc3ccccc3F)cnc2O[C@H]1CN(C)S(=O)(=O)c1ccccc1F,-8,/,10[16.7 µM],-3[16.7 µM],/
Cc1ccc(S(=O)(=O)Nc2ccc3c(c2)CC(=O)N([C@@H](C)CO)C[C@H](C)[C@H](CN(C)S(=O)(=O)c2ccccc2)O3)cc1,-2,/,67*[16.7 µM],8[16.7 µM],/
CCCNC(=O)C[C@H]1CC[C@@H]2[C@@H](COc3ccc(NC(=O)c4cccc(C(F)(F)F)c4)cc3C(=O)N2C)O1,-1,/,65*[16.7 µM],-10[16.7 µM],/
CCOc1cc(S(=O)(=O)NC2CC(C)(C)NC(C)(C)C2)ccc1Cl,1,3,-14,11,-1
c1ccc(N=NC2=NN(c3ccccc3)CS2)cc1,/,/,-39,/,54*
COc1cccc(C2Cc3ccccc3C(=O)O2)c1 (configuration not stated),/,18,/,5,/
